The inhibition is the relative decrease from the control value, in per cent.

Active and inactive are the calls of the source.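 How the source made its calls: active means inhibition above the hit cutoff set in the earlier primary screen (cut at about 27% in these data); inactive means the rest.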

Drawing on PubChem BioAssay, this text covers inhibition for 25 molecules.

Chain of Protein phosphatase methylesterase 1 (Homo sapiens) (Q9Y570 whole entry, looked up): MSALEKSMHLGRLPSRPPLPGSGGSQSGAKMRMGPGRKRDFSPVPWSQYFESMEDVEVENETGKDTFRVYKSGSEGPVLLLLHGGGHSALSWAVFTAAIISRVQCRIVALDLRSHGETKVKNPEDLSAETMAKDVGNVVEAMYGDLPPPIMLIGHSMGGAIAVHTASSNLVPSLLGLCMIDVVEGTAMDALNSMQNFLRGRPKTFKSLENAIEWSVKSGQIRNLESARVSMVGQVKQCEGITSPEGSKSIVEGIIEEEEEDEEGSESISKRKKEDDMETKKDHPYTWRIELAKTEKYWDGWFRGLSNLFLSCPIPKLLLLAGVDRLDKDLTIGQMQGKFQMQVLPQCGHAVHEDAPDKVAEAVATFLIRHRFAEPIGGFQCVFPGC

This assay has as its target Protein phosphatase methylesterase 1 (Homo sapiens) (UniProt Q9Y570). The assay is described as follows: human PME-1 methylesterase inhibition confirmation – biochemical, fluorescence polarization, FP-Rh probe, triplicate (AID 2171).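 Further: 0% = enzyme with DMSO and 100% = wells lacking PME-1.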 The settings on record: recombinant PME-1, FP-Rh probe fluorescence polarization; at 5.9 µM; hits give high values. On the technique in general: Polarisation of emitted light reports the rotation of a fluorescent probe.
For the molecule `O=c1[nH]c(C2CCN(S(=O)(=O)c3ccc(C(F)(F)F)cc3)CC2)nc2c1nnn2Cc1ccc(F)cc1`, the inhibition is 79.1% (active). In the case of `O=C(NCCc1ccccc1)c1ccc2nc(-c3ccco3)c(-c3ccco3)nc2c1` it was 15.6% (inactive). In the case of `COc1ccccc1-c1sc2ccccc2c1-c1ccc(C(C)=O)cc1` it was -9.37% (inactive); in that of `Cc1noc(C)c1CSc1nc2ccccc2nc1NS(=O)(=O)c1ccc(Cl)cc1`, 36% (active); in that of `Cn1c(=O)c(NCCc2ccccc2)c2c3c(cccc31)C(=O)c1ccccc1-2`, 177% (active). In the case of `CCCCN(C)C1=CC2=CC(=C(C#N)C#N)CCC2CC1` (stereo not given) it was -13% (inactive). On to `CCOc1cc(N(CC)CC)ccc1/C=C(/C#N)c1nc2ccccc2[nH]1`, for which the inhibition was 8.91% (inactive). With `Nc1c(C(=O)Nc2ccc(F)cc2)sc2nc(-c3ccco3)ccc12`, the inhibition is 49.6% (active). On to `C/C(=C\c1ccc2c(c1)OCO2)C1Nc2cccc3cccc(c23)N1`, for which the inhibition is 28.5% (active). The result for `S=C(Nc1ccc(N2CCOCC2)cc1)Nc1ccc2nc(-c3ccco3)c(-c3ccco3)nc2c1` reads 24.7% (inactive); that for `Cc1nn(-c2ccc(Br)cc2)c(=O)c2ccccc12`, 4.4% (inactive); that for `O=C(CN1CCCc2ccccc21)N/N=C/c1c(O)ccc2ccccc12`, 5.54% (inactive).

`N#CCC(=O)c1ccccc1Oc1ccc(Cl)cc1`: the inhibition was 13.4% (inactive).

Turning to `CC1=NN(c2ccc(C)c(C)c2)C(=O)C1C(c1cccc(O)c1)C1C(=O)N(c2ccc(C)c(C)c2)N=C1C` (stereo not given), the inhibition was 15.3% (inactive). The result for `Cc1ccc2nc(/C(C#N)=C/c3ccc(O)c(O)c3)[nH]c2c1` reads 17.9% (inactive). In the case of `Oc1[nH]c2ccccc2c1C=Nc1ccc2c(c1)OCO2`, the inhibition was 23.6% (inactive).

Turning to `CN(C)c1ccc(NC(=O)Nc2cccc(Cl)c2)cc1`, the inhibition was 19.8% (inactive). Consider `CCN(CC(=O)Nc1c(F)cccc1F)C(=O)CCc1ccc(OC)cc1`, for which the inhibition is 6.49% (inactive). The result for `O=C1C=C(N2CCCCC2)c2ccccc2C1=O` reads 43% (active). In the case of `COc1ccc(-c2cc(-c3ccc(Cl)cc3)n[nH]2)c(O)c1` it was 16.9% (inactive); in that of `COc1ccc(C2Nc3cccc4cccc(c34)N2)cc1Br`, 15.1% (inactive). The result for `Cc1ccc(C)c(NC(=O)COC(=O)c2cccc3c2C(=O)c2ccccc2C3=O)c1` reads 92.7% (active); that for `O=C1NC(=S)/C(=C\c2ccc(-c3ccccc3Cl)o2)S1`, 33.2% (active); that for `CCn1cc(C(=O)NCCCN2CCC(C)CC2)c(=O)c2cc(S(=O)(=O)N(C)C3CCCCC3)ccc21`, 31.6% (active).

Regarding `CCCn1c(N)c(C(=O)CN(C)CC(=O)Nc2ccccc2CC)c(=O)[nH]c1=O`, the inhibition is 20.4% (inactive).
